TTR transcr act = TTR transcription activation, primary screen; AID 1117267; activation, % at 16.7 µM; 1.3% of 92,000 active; SH-SY5Y TTR promoter Gaussia luciferase, luminescence; 100% = recombinant luciferase protein wells;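 active = activation above the mean of all tested compounds plus 3 SD, cut at about 9.5% in these data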;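 also: cells exposed to compounds for one day before reading; 0% = median of all test compound wells on the plate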
TTR inh HuH7 = HuH7 TTR transcription inhibition, counter-screen | shares compounds with TTR transcr act | HuH7 TTR promoter-Gaussia luciferase reporter, luminescence | inhibition, % at 16.7 µM | 4% of 1,100 active | AID 1117279;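 active = average inhibition above the solvent-only control wells' mean plus 3 SD, cut at about 15% in these data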;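 also: 0% = cells with DMSO only and 100% = cells with inhibitor control FD; inhibitors lower well luminescence so higher value means more inhibition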
TTR up confirm = confirmation of human transthyretin transcription activators. shares compounds with TTR transcr act. SHSY5Y TTR promoter Gaussia luciferase, luminescence; 100% = purified Lucia enzyme wells, no cells. activation, % at 16.7 µM. 1,100 tested, under 10 active. AID 1117280;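 active = mean activation above a set limit taken from the earlier primary screen, cut at about 11% in these data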;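 also: 0% = DMSO-treated cells and 100% = recombinant Lucia luciferase without cells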
An asterisk follows results filed as active. The full list was thinned out, with hits kept by preference.

SMILES | TTR transcr act | others
CC(=O)N1N=C(c2cccs2)CC1c1ccc(C)o1 (stereo not drawn) | 0
O=C(CN1C(=O)NC2(CCCC2)C1=O)Nc1ccccc1N1CCCC1 | -1
O=C(C[C@H]1C/C=C\C[C@@H](Cc2ccc(F)cc2)C(=O)O[C@H](c2ccccc2)CNC1=O)N[C@@H](CO)Cc1ccccc1 | 1
O=C(NCCc1ccccc1)C1CCCN(S(=O)(=O)c2cccc3nonc23)C1 (stereo not drawn) | 10.0* | TTR inh HuH7=-5;TTR up confirm=2
Cc1nc(Nc2ccc(Cl)c(Cl)c2)sc1C(=O)Nc1ccccc1 | -3
COc1cc2ncnc(NCc3ccccc3)c2cc1OC | -3
COC(=O)Nc1ccc2ccc3c(NC(=O)OC)ccc4ccc1c2c43 | 0
COc1ccccc1NC(=O)CSc1nnc(COc2ccccc2OC)n1C | 1
COc1ccc([C@H]2CC(=O)C=C(c3ccc4ncccc4c3)C2)cc1 | -4
Cc1cc(C)c2c(N)c(C(=O)c3ccccc3Cl)sc2n1 | 1
CCn1c(CNC(=O)c2cccc(C)c2)nnc1SCC(=O)Nc1nnc(C)s1 | 1
N=c1sccn1CC(=O)Nc1cccc2ccccc12 | 2
Cc1ccc2nc(-c3sc4nc(C)ccc4c3N)[nH]c2c1 | -2
CCCCCCn1cnc2c(oc3nc4c(cc32)CCCC4)c1=O | 2
Cc1ccc(-n2c(O)c(C=NCc3ccccn3)c3ccccc3c2=O)cc1 | 0
N#CC(CCc1ccc([N+](=O)[O-])cc1)(CCc1ccc([N+](=O)[O-])cc1)C(N)=O | 0
CC1(C(=O)Nc2ccc3ccccc3c2)CCC(=O)N1CC(F)(F)F (stereo not drawn) | 13* | TTR inh HuH7=-14;TTR up confirm=1
Cc1ccc(-n2c(SCC(=O)N3CCCc4ccccc43)nnc2-c2cccnc2)c(C)c1 | 1
CC(=O)Nc1nnc(SCC(=O)N2CCc3ccccc32)s1 | 1
COc1ccc(N=[N+]([O-])c2ccc(OC)cc2)cc1 | -3
CC(C)c1ccc(NC2CCCN(C(=O)CCN3CCCCC3=O)C2)cc1 (stereo not drawn) | 0
CCCOc1ccc(/C=C/C(=O)NC2CCCCC2)cc1 | -1
O=C(NCc1ccco1)c1cc(-c2cccc(Cl)c2)on1 | 0
CC(C)CN1CCNC(=O)C1CC(=O)NCCc1cnn(-c2ccccc2)c1 (stereo not drawn) | 13* | TTR inh HuH7=-12;TTR up confirm=-1
CCOC(=O)CSc1nc(C)[nH]c1[N+](=O)[O-] | 10* | TTR inh HuH7=-6;TTR up confirm=-1
SMILES | TTR transcr act | others
COc1ccc(C(=O)O/N=C(\N)Cc2cccs2)cc1OC | 3
CCn1c(=O)cc(OCC(=O)NCCc2ccc(OC)c(OC)c2)c2ccccc21 | 1
O=C(NC(=S)Nc1nc(-c2ccc(Br)cc2)cs1)c1cccnc1 | -2
COC(=O)c1ccccc1NC(=O)c1cc[n+]([O-])cc1 | 1
COc1ccc(CCNC(=O)c2ccccc2Cl)cc1OC | 0
Nc1nonc1-c1noc(-c2ccccc2)n1 | 2
CCCn1c(-c2cc(OC)c(OC)c(OC)c2)nc2c1c(=O)[nH]c(=O)n2Cc1ccccc1 | 0
O=C(Cc1cccs1)N/N=C/c1ccccn1 | 15* | TTR inh HuH7=-11;TTR up confirm=0
CS(=O)(=O)N1CCC(C(=O)Nc2cccc(C(F)(F)F)c2)CC1 | 0
O=C(NC(CC1CCCCC1)C(=O)O)c1ccccc1 (stereo not drawn) | 15* | TTR inh HuH7=-7;TTR up confirm=0
CCCn1c(SCC(=O)NC2CCCC2)nnc1C(C)C | -2
Cn1cccc1/C=N/NC(=O)C(O)c1ccccc1 (stereo not drawn) | 25* | TTR inh HuH7=-13;TTR up confirm=2
CC(=O)c1sc(-c2ccc(F)cc2)cc1NS(=O)(=O)c1ccc(C)cc1 | 17* | TTR inh HuH7=-6;TTR up confirm=0
c1ccc(Sc2ncnc3c2oc2ccccc23)nc1 | 18* | TTR inh HuH7=20*;TTR up confirm=0
O=C(COC(=O)Cc1ccc(Br)cc1)NC12CC3CC(CC(C3)C1)C2 | -4
CCCCCCNC(=O)CCNS(=O)(=O)c1ccc(C)cc1 | 0
COc1ccc(S(=O)(=O)N2CCCC2C(=O)NCc2ccccc2Cl)cc1 (stereo not drawn) | -2
O=C(NCc1cccc(F)c1)C1CCC(=O)N(CC2CCCCC2)C1 (stereo not drawn) | -1
CC(=O)c1sc(-c2ccccc2)cc1NS(=O)(=O)c1ccccc1 | 1
COc1cccc(-c2csc(N3CCN(Cc4ccccc4)CC3)n2)c1 | 10.0* | TTR inh HuH7=9;TTR up confirm=-1
Cc1cccc(-n2c(SCC(=O)N3CCN(c4ccccn4)CC3)nnc2N2CCOCC2)c1 | 0

Screening data (PubChem BioAssay)
